Among the data in PubChem BioAssay AID504834 (National Center for Advancing Translational Sciences (NCATS), 2011) are Potency values, retold here.

The structures appear in SMILES notation. Hit rate of the full screen: of about 320,000 compounds, about 22,000 (6.9%) were called active. Where a call stands in place of a potency, no number is given. Another 27% or so got no clear call; they are omitted. Calls follow the shape of the dose curve; as a rule, active = well fitted inhibition curve with a large enough effect; inconclusive = small, poorly fitted or top-dose-only effect, or another doubt; inactive = no such curve, though single readings can be large or run the other way. The full list was thinned out, with actives kept by preference.
Potency is read from the fitted curve at half-maximal effect.

This assay can be described thus: Primary qHTS for delayed death inhibitors of the malarial parasite plastid, 96 hour incubation. Particulars: P. falciparum luciferase reporter growth; series mostly up to 28.7 µM. The text has this: The goal of this screen is to discover new antimalarial compounds that act by inhibiting the development of the apicoplast in the malarial parasite Plasmodium falciparum. The biochemical processes that make this organelle essential for erythrocytic stage parasites are not well understood. However, antibiotics such as azithromycin and tetracycline, which target the apicoplast translational machinery, have a potent antimalarial effect.
We have developed a cell-based assay that measures parasite growth based on the expression of an integrated copy of a firefly luciferase reporter. To detect small molecules that cause this "delayed death" phenotype, erythrocytes infected with the luciferase-expressing parasites were incubated with compounds for either one or two generations, corresponding to 48 and 96 hours, respectively. Compounds that inhibit parasite growth in the second generation, but not the first, should be enriched in antimalarials that target the apicoplast. Growth inhibition is detected by a decrease in luciferase activity.
Assay Provider: David Fidock and Eric Ekland, Columbia University
Keywords: NIH Roadmap, MLPCN, MLI, MLSMR, qHTS, NCGC, qHTS, malaria, luciferase, viability
Four microliters of infected erythrocytes (2% hematocrit, 0.05% parasitemia final concentration) in culture medium were dispensed and the plates incubated for 96 hours at 37 C in 5% CO2. Two microliters of luciferase detection reagent was added and luminescence was detected by a ViewLux (PerkinElmer) reader.
For the compound `CCOC(=O)CCc1c(C)c2ccc(OCc3nn[nH]n3)c(C)c2oc1=O`, the Potency entry is “inactive”.
On to `O=C(O)CCCCCCCCc1cn(CN2C(=O)c3ccccc3C2=O)nn1`, for which the Potency result is “inactive”.
`COc1ccc(C)cc1NC(=O)C(Sc1ccccc1)c1ccccc1` (stereo not given): the Potency result was “inactive”.
For `Cc1nn(CC(=O)N/N=C/c2ccc(F)cc2)c(C)c1[N+](=O)[O-]`, the Potency result is “inactive”.
As to `COc1ccc(NC(=O)c2cn(-c3ccccc3)nc2SC)cc1`, the Potency entry is “inactive”.
`O=C(CSc1nc2ccccc2[nH]1)c1cccs1`: the Potency result was “inactive”.
With `CC(C)C[C@@H](CO)N1CCN(Cc2ccc(O)cc2)CCC1=O`, the Potency result is “inactive”.
For the compound `COc1cccc(NC(=O)C(Sc2nc3ccccc3c(=O)n2CC(C)C)c2ccccc2)c1` (stereo not given), the Potency is 2.62 µM (active).
The figure for `COc1ccc(-c2nn(-c3ccccc3)cc2/C=N/Nc2ccccn2)cc1OC` is 3.7 µM (active).
Regarding `O=C(NCc1ccccc1Cl)C1CCN(S(=O)(=O)N2CCOCC2)CC1`, the Potency entry is “inactive”.
As to `N=c1c2c(-c3ccccc3)c(-c3ccccc3)n(Cc3ccccc3)c2ncn1CCCO`, the Potency is 4.65 µM (active).
Take `COc1cccc(C(C(=O)NC2CCCC2)N(C(=O)c2ccco2)c2cccc(C(C)=O)c2)c1OC` (stereo not given): the Potency result was “inactive”.
Consider `COCCOCCn1cnc2ccccc21`, for which the Potency result was “inactive”.
The entry for `Cc1sc2nc(CSCC(=O)NC3CCCCC3)[nH]c(=O)c2c1C` is “inactive”.
Take `CC(CC(=O)Nc1cc(C(F)(F)F)ccc1Cl)c1ccccc1` (stereo not given): the Potency result was “inactive”.
As to `O=C(C1CC(=O)N(C2CCCC2)C1)N1CCN(c2cccc(C(F)(F)F)c2)CC1` (stereo not given), the Potency entry was “inactive”.
For the compound `O=C(CN1CCN(c2ccccn2)CC1)NC1CCCCC1`, the Potency entry is “inactive”.
For the compound `COc1ccccc1CCNC(=O)C1CCN(C(=O)/C=C/c2ccccc2)CC1`, the Potency entry was “inactive”.
For `CC1CCc2c(sc3nc4n(c(=O)c23)CCS4)C1` (stereo not given), the Potency result was “inactive”.
Regarding `O=C(CN1CCC(O)(c2ccccc2)CC1)Nc1ccc2c(c1)OCCO2`, the Potency result was “inactive”.
With `COc1ccc(NC(=O)N2CCCC(C(=O)Nc3ccccc3OC)C2)cc1` (stereo not given), the Potency result was “inactive”.
Take `O=C(c1c(F)cccc1Cl)N1CCN(c2ccccn2)CC1`: the Potency result is “inactive”.
Consider `CC1CCCCN1S(=O)(=O)c1ccc(S(=O)(=O)N(CC(=O)Nc2ccccc2)Cc2cccs2)cc1` (stereo not given), for which the Potency is 4.65 µM (active).
With `Cc1cc(NC(=O)CSCc2nc(-c3cccc(Cl)c3)oc2C)no1`, the Potency was 11.7 µM (active).
In the case of `Cc1cccc(CCNC(=O)Cn2ncc3c([nH]c4ccc(C)cc43)c2=O)c1`, the Potency result is “inactive”.
Take `COCC(=O)Nc1c(C(=O)N2CCCC2)oc2ccccc12`: the Potency entry was “inactive”.
Consider `CCc1ccnc(NC(=O)Nc2ccc(OCc3ccccc3)cc2)c1`, for which the Potency entry was “inactive”.
Turning to `CCC(C)N(C)C1CCN(C(=S)Nc2ccc(OC)cc2)CC1` (stereo not given), the Potency entry is “inactive”.
As for `COc1ccc(C(CNC(=O)c2ccc(S(=O)(=O)Nc3ccccc3F)cc2)N(C)C)cc1` (stereo not given), the Potency result was “inactive”.
`Cc1ccc(-c2nc(-c3cccnc3)sc2CC(=O)Nc2ccc(C)c(Cl)c2)cc1`: the Potency was 11.7 µM (active).
The value for `NS(=O)(=O)c1ccc(CNC(=O)c2cccc(S(=O)(=O)N3CCc4ccccc43)c2)cc1` was “inactive”; that for `CCn1c(SCC(=O)Nc2ccc3c(c2)OCCO3)nnc1-c1ccncc1` was “inactive”.
The value for `Cc1nnc(SCC(=O)N/N=C/c2cn(-c3ccccc3)nc2-c2ccc(F)cc2)n1-c1ccccc1` was “inactive”.
With `CCn1nnnc1SCC(=O)c1ccc(C)cc1C`, the Potency was 7.38 µM (active).
For `O=[N+]([O-])c1ccc2oc(-c3cccc(O)c3)nc2c1`, the Potency result was “inactive”.
Consider `CCOC(=O)c1ccc(NC(=O)c2nc[nH]c2C(=O)NCc2ccccc2)cc1`, for which the Potency entry was “inactive”.
The entry for `COc1ccc(OC)c(S(=O)(=O)N2CCCC(C(=O)NCCc3ccccc3)C2)c1` (stereo not given) is “inactive”.
On to `COc1ccc(OC)c(C2C3=C(N=c4s/c(=C\c5cccc(O)c5)c(=O)n42)c2ccccc2CC3)c1` (stereo not given), for which the Potency was 2.08 µM (active).
Consider `COc1ccc(S(=O)(=O)N2CCOCC2)cc1C(=O)NC1CCCCC1`, for which the Potency is 4.65 µM (active).
Regarding `CCNc1nc(Oc2ccc(C(=O)OC)cc2)nc(N2CCOCC2)n1`, the Potency entry is “inactive”.
Regarding `O=C1NCC(=O)N(Cc2ccccc2)/C1=C/c1ccccc1`, the Potency result is “inactive”.
As for `CCOc1ccc(NC(=O)COc2ccc(S(=O)(=O)N3CCCC3)cc2)cc1`, the Potency result is “inactive”.
Turning to `COc1cccc(C(=O)Nc2ccc(N3CCN(C(=O)c4ccco4)CC3)cc2)c1`, the Potency result is “inactive”.
`COC(=O)[C@@H](Cc1ccccc1)NC(=O)NCCc1ccccc1`: the Potency result is “inactive”.
For the compound `COc1ccc(CNC(=O)CN(Cc2ccccc2Cl)C(=O)c2csnn2)cc1`, the Potency entry is “inactive”.
With `Cc1ccc(F)cc1NC(=O)c1cccc(N(C)C)c1`, the Potency is 11.7 µM (active).
On to `CC(=O)c1ccc(S(=O)(=O)Nc2ccc(C(=O)NCC(c3ccccc3)N(C)C)cc2)cc1` (stereo not given), for which the Potency entry was “inactive”.
For `CCOC(=O)c1c(NC(=S)Nc2ccccc2)sc2c1CCN(C)C2`, the Potency entry was “inactive”.
In the case of `Cc1ccc(-c2csc(N3CCN(c4cc5c(cc4Cl)nc(-c4ccncc4)n5CCOCCO)CC3)n2)cc1`, the Potency was 5.86 µM (active).
The entry for `O=[N+]([O-])c1ccc(N2CCN(c3ccc(F)cc3)CC2)cn1` is “inactive”; for `CCN(C(=O)COC(=O)c1sccc1C)c1c(N)n(Cc2ccccc2)c(=O)[nH]c1=O` it is “inactive”; for `C=CCOc1ccc(/C=C/C(=O)OCC(=O)NCC2CCCO2)cc1` (stereo not given) it is “inactive”.
The value for `Cc1ccccc1N1CCN(CCCN2C(=O)C3CCCCN3C2=O)CC1` (stereo not given) was “inactive”; that for `COc1cccc(/C=C2/SC(=S)N(CC(=O)NC3C=CS(=O)(=O)C3)C2=O)c1` (stereo not given) was “inactive”.
The entry for `COc1ccc(C)cc1NC(=O)CCCN1C(=O)NC(C)(C)C1=O` is “inactive”.
For `O=C(O)c1c(NC(=O)N2CCCC2)sc2c1CCCC2`, the Potency entry is “inactive”.
For `Cc1cc(C)c(C#N)c(Nc2cccc(Br)c2)n1`, the Potency result was “inactive”.
As to `COCCCNC(=O)[C@H]1N2C(=O)c3ccccc3C2SC1(C)C` (stereo not given in full), the Potency entry was “inactive”.
Turning to `CCCCn1c(N)c(N(CCOC)C(=O)CSCC(=O)Nc2cccc(C)c2)c(=O)[nH]c1=O`, the Potency entry is “inactive”.
The value for `CCN(CC(=O)Nc1ccccc1OC)C(=O)CC1CC2CCC1C2` (stereo not given) was “inactive”.
Turning to `CCN1CCN(C(=O)C2CCN(S(=O)(=O)c3cc(Cl)ccc3Cl)CC2)CC1`, the Potency entry is “inactive”.
On to `CC1CC1C(=O)OCC(=O)Nc1cccc(F)c1` (stereo not given), for which the Potency entry was “inactive”.
Turning to `Cc1nc2ccc(S(=O)(=O)NCC(=O)NCCN3CCCCC3C)cc2s1` (stereo not given), the Potency entry is “inactive”.
`CC1CC(C)CN(C(=O)CCNC(=O)Cn2cnc3ccccc3c2=O)C1` (stereo not given): the Potency entry is “inactive”.
`CCCCNC(=O)N(O)C1N(/N=C/c2ccc(N(C)C)cc2)C(=S)SC1(C)C` (stereo not given): the Potency entry is “inactive”.
The value for `O=C(NCC#CCSc1nnc(-c2cccc3ccccc23)o1)c1cccs1` was “inactive”.
With `COc1ccc(-c2nnc3n2CCCCC3)cc1`, the Potency result was “inactive”.
Consider `Cc1ccc(NC(=O)COC(=O)CN2CCCCCC2=O)c(C)c1`, for which the Potency entry was “inactive”.
`COc1ccc2ccn(C)c2c1`: the Potency result is “inactive”.
Take `NS(=O)(=O)c1cc(C(=O)OCC(=O)NNC(=O)c2ccccc2)ccc1Cl`: the Potency result was “inactive”.
The value for `O=C(O)CSc1c2c(nc3cc(C(=O)Nc4cccc(C(F)(F)F)c4)ccc13)CCCC2` was “inactive”.
Consider `O=C(Cc1ccc(S(=O)(=O)N2CCOCC2)s1)N1CCN(c2ccc(C(F)(F)F)cc2[N+](=O)[O-])CC1`, for which the Potency was 11.7 µM (active).
Regarding `CCc1c(C)sc(NC(=O)/C=C/c2ccc3c(c2)OCO3)c1C(=O)OC`, the Potency entry is “inactive”.
As for `CCC(C(=O)NC1CCCC1)N(C(=O)Cn1nnc(-c2ccc(C)o2)n1)c1ccc(OC)c(OC)c1` (stereo not given), the Potency result is “inactive”.
For the compound `CC(C)(C)C(=O)COC(=O)c1cc(S(=O)(=O)N2CCCCC2)ccc1N1CCOCC1`, the Potency result is “inactive”.
For `O=C(NCc1cccnc1)c1cc(S(=O)(=O)N2CCOCC2)c(Cl)cc1Cl`, the Potency result is “inactive”.
Take `Cc1onc(-c2ccccc2)c1C(=O)N=C(N)c1ccc(Cl)cc1`: the Potency result was “inactive”.
The value for `N#CCSc1nc2ccc(N3CCOCC3)cc2c(=O)n1CCc1ccccc1` was 13.1 µM (active).
In the case of `CCOC(=O)C1(CCOc2ccccc2)CCN(C(=O)c2cncs2)CC1`, the Potency was 9.28 µM (active).
With `COc1ccc(NS(=O)(=O)c2ccc(Oc3c(C#N)cccc3C#N)cc2)cc1`, the Potency result was “inactive”.
Take `COc1ccc2[nH]c(C)c(CCN(Cc3cccs3)C(=S)Nc3ccccc3OC)c2c1`: the Potency is 13.1 µM (active).
As for `Cn1c(=O)c2c(nc(NCc3ccccc3)n2CC(N)=O)n(C)c1=O`, the Potency result was “inactive”.
Turning to `CC1CCCCC1NC(=O)c1cc(=O)[nH]c2ccccc12` (stereo not given), the Potency result was “inactive”.
The value for `O=S(=O)(c1ccc(F)cc1)N1CCN(C(=S)NCc2ccco2)CC1` was 0.657 µM (active); that for `O=C(COC(=O)c1ccc(S(=O)(=O)Nc2ccccc2)cc1)NCC1CCCO1` (stereo not given) was “inactive”.
The value for `CN1C(C(=O)NCC2CC2)CC2Cn3c(nc4ccccc43)C21` (stereo not given) was “inactive”; that for `Cc1ccn2c(c1)nc(=O)c1cc(S(=O)(=O)N3CCC(C)CC3)ccc12` was “inactive”.
For `CCNC(=S)N(CCN(CC)CC)Cc1cc2cc3c(cc2[nH]c1=O)OCO3`, the Potency entry is “inactive”.
On to `CN(CC(=O)Nc1cccc(F)c1)C(=O)C1=COCCO1`, for which the Potency result is “inactive”.
With `CC(NC(=O)c1ccccc1SCC(=O)N1CCCC1)c1ccccc1` (stereo not given), the Potency result was “inactive”.
With `CCOCN(C(=O)Cn1c(C(C)O)nc2ccccc21)c1c(C)cccc1CC` (stereo not given), the Potency was 8.28 µM (active).
The entry for `COc1ccc(CNc2ncnc3ccccc23)cc1` is “inactive”; for `COCCN1C=C2C(=O)C(C)(OC(=O)C3CCCC3)C(=O)C=C2C=C1c1ccsc1` (stereo not given) it is “inactive”.
On to `CC1CCCCC1NC(=O)COC(=O)Cc1ccc(Br)cc1` (stereo not given), for which the Potency entry was “inactive”.
Turning to `COc1ccc(NC(=O)CCNC(=O)Cn2cnc3sc4c(c3c2=O)CCCC4)cc1OC`, the Potency result is “inactive”.
Regarding `CCn1c(C(O)c2cc(OC)ccc2OC)nc2ccccc21` (stereo not given), the Potency is 9.28 µM (active).
The entry for `CCc1nc(N2CCN(C(C)=O)CC2)c2c3c(sc2n1)CCCC3` is “inactive”; for `CCCn1c(N)c(N(CCOC)C(=O)C2CCCC2)c(=O)[nH]c1=O` it is “inactive”.
For the compound `COc1cccc(N(CC(=O)NC2CCCC2)C(=O)Cn2nnc(-c3ccc(C)o3)n2)c1`, the Potency is 11.7 µM (active).
As for `Cc1ccc(C(=O)NCC(=O)NCc2cc(=O)n(C)c(=O)n2C)cc1`, the Potency entry was “inactive”.
As for `Oc1ccc2ccccc2c1N=Nc1nccs1`, the Potency was 9.28 µM (active).
The value for `COc1cc2ccccc2cc1C(=O)Nc1ccc(S(=O)(=O)Nc2cc(C)on2)cc1` was “inactive”; that for `CCOc1cc(C)ccc1OCc1nnc(SCC(=O)Nc2cccc(C(=O)O)c2)n1-c1ccccc1` was “inactive”.
The entry for `COc1ccccc1C(=O)N1C(CC(=O)Nc2ccccc2C)C(=O)NC2CCCCC21` (stereo not given) is “inactive”; for `NC(=O)c1c(NC(=O)c2ccccc2)sc2c1CCCC2` it is “inactive”.
